Results published in PubChem BioAssay (Tox21).
Values joined by “and” are separate entries in the source; they are usually repeats but may differ in a detail not shown here. Identical values can stand only once. Inconclusive results are not listed. Active and inactive are the calls of the source. Unless noted, the call rests on the fitted dose curve; in most records, active means well fitted curve in the direction sought with a large enough effect in the repeat runs; inconclusive means weak or mixed curves; inactive means no such curve, though single readings can be large; an effect the other way counts as inactive or inconclusive.

Tests used:
[1] = qHTS assay to identify small molecule agonists of the sonic hedgehog signaling (Shh) pathway (AID 1259368; calls by dose curve;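 further: NIH/3T3-derived 3T3Gli1-Luc cells carrying a stable Gli1-driven firefly luciferase reporter; series mostly up to about 92 µM; nearly all actives have a fitted effect of over 15% in size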)
Outline: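 Read-out: firefly luciferase luminescence from a Gli1 response element reporter stably integrated in NIH/3T3-derived 3T3Gli1-Luc cells, measured 30 min at room temperature after reagent addition. Compound exposure lasted 24 hr at 37 C, 5% CO2.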

[2] = qHTS assay to identify small molecule antagonists of the sonic hedgehog signaling (Shh) pathway (AID 1259369; calls by dose curve; further: nearly all actives have a fitted effect of over 45% in size; further: potency means the concentration at half of the fitted maximal effect)
Outline: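 Luminescence readout: firefly Luc under Gli1 response element in 3T3Gli1-Luc cells (NIH/3T3 clone). Antagonist mode, stimulation by conditioned medium; compound exposure 24hr at 37 C, 5% CO2.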

[3] = molecular target: Estrogen receptor beta (Homo sapiens) (UniProt Q92731); assay: qHTS assay to identify small molecule agonists of the estrogen receptor beta (ER-beta) signaling pathway (AID 1259377; active means well fitted activation curve with a large enough effect in the signal ratio in the repeat runs, not every such curve was filed as active; the % refers to the signal ratio)
Outline: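 Read-out: beta-lactamase FRET fluorescence. Cell line: ER-beta-UAS-bla HEK293T in 2% charcoal-stripped FBS. Exposure: 16 hr at 37C. Substrate step: 2 h at room temperature.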

[4] = molecular target: Estrogen receptor beta (Homo sapiens) (UniProt Q92731); assay: qHTS assay to identify small molecule antagonists of the estrogen receptor beta (ER-beta) signaling pathway (AID 1259378; active means well fitted inhibition curve with a large enough effect in the signal ratio in the repeat runs, not every such curve was filed as active; the % refers to the signal ratio; further: potency means the concentration at half of the fitted maximal effect)
Outline: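 ER-beta-UAS-bla HEK293T cells in 2% charcoal-stripped FBS medium treated with compound plus 1nM final 17-beta-estradiol for 16 hr at 37C. Beta-lactamase reporter read by FRET substrate fluorescence after 2 hours at room temperature.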

[5] = qHTS assay to identify small molecule agonists of the androgen receptor (AR) signaling pathway in the presence of an antagonist - cell viability counter screen (AID 1259379);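 further: MDA-kb2 human breast cancer cells carrying an MMTV luciferase reporter; series mostly up to about 92 µM; nearly all actives have a fitted effect of over 25% in size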
Outline: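 Viability counter screen: CellTiter-Fluor fluorescence, measured in the same wells as the luciferase read-out. MDA-kb2 cells, 3,000/well, with nilutamide at 3.0uM final and compounds at 15 concentrations, 16 hr at 37C, 0% CO2.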

[6] = qHTS assay to identify small molecule agonists of the estrogen receptor beta (ER-beta) signaling pathway - cell viability counter screen (AID 1259380); further: nearly all actives have a fitted effect of over 30% in size
Outline: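 Luminescence read-out (CellTiter-Glo, 30 min, room temp) taken in the same wells as the beta-lactamase reporter assay; ER-beta-UAS-bla HEK293T cells exposed to DMSO-dissolved compounds for 16 hr at 37C in 2% charcoal-stripped FBS medium.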

[7] = qHTS assay to identify small molecule antagonists of the estrogen receptor beta (ER-beta) signaling pathway - cell viability counter screen (AID 1259382); further: series mostly up to about 92 µM; nearly all actives have a fitted effect of over 55% in size
Outline: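 Luminescent ATP read-out (CellTiter-Glo, 30 min, RT) taken in the same wells as the bla reporter assay. HEK293T ER-beta-UAS-bla cells in 2% charcoal-stripped FBS were exposed to compounds with 1nM E2 for 16 hr at 37C.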

[8] = qHTS assay to identify small molecule agonists or antagonists of the thyroid stimulating hormone receptor (TSHR) signaling pathway - wild type cell line counter screen (AID 1259384; calls by dose curve)
Outline: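 Wild-type Hek293 cells, 800/well, 18 h at 37C, then compound with Ro20-1724 for 30 min RT. cAMP by HTRF (cAMP-d2/anti-cAMP cryptate), 1 h RT, fluorescence read. 15 concentrations, triplicates.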

[9] = molecular target: Thyrotropin receptor (Homo sapiens) (UniProt P16473); assay: qHTS assay to identify small molecule antagonists of the thyroid stimulating hormone receptor (TSHR) signaling pathway (AID 1259385; calls by dose curve; further: nearly all actives have a fitted effect of over 20% in size)
Outline: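 TSHR-HEK293 cells (800/well) plated 18 h, then compounds with Ro20-1724 and TSH at 1.5 ng/mL final, 30 min at room temperature. cAMP quantified by HTRF (cAMP-d2/anti-cAMP-cryptate, 1 h); 15 concentrations in triplicate.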

[10] = qHTS assay to identify small molecule agonists of the estrogen receptor alpha (ER-alpha) signaling pathway in the presence of an antagonist - cell viability counter screen (AID 1259386);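 further: series mostly up to about 92 µM; cells exposed to compounds for 22 h at 37 °C before the viability read; nearly all actives have a fitted effect of over 30% in size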
Outline: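 Read-out: CellTiter-Fluor fluorescence after 1hr reagent incubation, measured in the same wells as the luciferase readout. VM7Luc4E2 cells were exposed to 15 compound concentrations with 10.0nM ICI-182,780 for 22hr at 37C.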

[11] = molecular target: Progesterone receptor (Homo sapiens) (UniProt P06401); assay: qHTS assay to identify small molecule agonists of the progesterone receptor (PR) signaling pathway (AID 1346784; calls by dose curve; further: nearly all actives have a fitted effect of over 30% in size)
Outline: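 Compounds were tested for PR agonism in HEK 293T cells bearing a beta-lactamase gene under UAS control. Treatment lasted 16 hr at 37C; signal came from fluorescence of a FRET substrate.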

[12] = molecular target: Progesterone receptor (Homo sapiens) (UniProt P06401); assay: qHTS assay to identify small molecule antagonists of the progesterone receptor (PR) signaling pathway (AID 1346795; active means well fitted inhibition curve with a large enough effect in the signal ratio in the repeat runs, not every such curve was filed as active; the % refers to the signal ratio; further: potency means the concentration at half of the fitted maximal effect)
Outline: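 In HEK293T cells bearing the PR-UAS-bla reporter, compound effects on promegestone-driven (1 nM) beta-lactamase expression are assessed after 16 hr using a fluorescent FRET substrate incubated 2 hr at room temperature.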

[13] = qHTS assay to identify small molecule antagonists of the progesterone receptor (PR) signaling pathway - cell viability counter screen (AID 1346798); further: series mostly up to about 92 µM; nearly all actives have a fitted effect of over 50% in size
Outline: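 Following a 4 hr attachment, PR-UAS-bla HEK293T cells in charcoal-stripped FBS medium were exposed to compounds with R5020 for 16 hr; CellTiter-Glo was added and luminescence read after 30 min at room temperature.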

[14] = qHTS assay to identify small molecule antagonists of the TGF-beta/Smad signaling pathway - cell viability counter screen (AID 1346824); further: nearly all actives have a fitted effect of over 50% in size
Outline: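 SBE-bla HEK 293T cells, incubated overnight, then compound plus 0.25 ng/mL TGF-beta1 (stock added) for 5 hr at 37 C. Viability was read in the same wells by CellTiter-Glo luminescence after 30 min at room temperature.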

[15] = qHTS assay to identify small molecule agonists of the TGF-beta/Smad signaling pathway - cell viability counter screen (AID 1346829); further: top concentration of the series differs between compounds; nearly all actives have a fitted effect of over 45% in size
Outline: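 Cytotoxicity counter screen: CellTiter-Glo luminescence (30 min, room temperature) measured in the SBE-bla HEK 293T reporter wells after 5 hr compound treatment at 37 C and the 2 hr substrate step.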

[16] = qHTS assay to identify small molecule agonists of the TGF-beta/Smad signaling pathway (AID 1346859; active means well fitted activation curve with a large enough effect in the signal ratio in the repeat runs, not every such curve was filed as active; the % refers to the signal ratio; further: series mostly up to about 77 µM)
Outline: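 Each well held 4,000 SBE-bla HEK 293T cells incubated overnight before compound addition; 5 hr later the cleavable FRET substrate went on for 2 hr at room temperature, and fluorescence was read at two emissions.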

[17] = molecular target: Thyrotropin-releasing hormone receptor (Homo sapiens) (UniProt P34981); assay: qHTS assay to identify small molecule antagonists of the thyrotropin-releasing hormone receptor (TRHR) signaling pathway (AID 1346877; active means well fitted inhibition curve with a large enough effect in the repeat runs, not every such curve was filed as active; further: series mostly up to about 51 µM)
Outline: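 HEK293/TRHR cells, 18 h, 37 °C; Ca2+ dye 2 h; cpd 5 min RT; TRH 1 nM final; fluorescence read 3 min, 1 s intervals; 15 concs, triplicate.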

[18] = qHTS assay to identify small molecule agonists of the progesterone receptor (PR) signaling pathway - cell viability counter screen (AID 1346799; calls by dose curve; further: nearly all actives have a fitted effect of over 45% in size)
Outline: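 Here, 3,000 PR-UAS-bla HEK293T cells per well were treated with compounds for 16 hr after a 6 hr preincubation at 37C and 5% CO2; cell viability is the CellTiter-Glo luminescence signal.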

[19] = molecular target: Estrogen receptor (Homo sapiens) (UniProt P03372); assay: qHTS assay to identify small molecule agonists of the estrogen receptor alpha (ER-alpha) signaling pathway in the presence of an antagonist (AID 1259383; calls by dose curve; further: top concentration of the series differs between compounds; nearly all actives have a fitted effect of over 15% in size)
Outline: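 Luciferase luminescence (ONE-Glo, 30min at room temperature) measured in VM7Luc4E2 cells after 22hr compound exposure at 15 concentrations, with 10.0nM ICI-182,780 final present; cells express endogenous ER-alpha and carry four EREs upstream of luciferase.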
On the % scale 0 is the no-effect control and ±100 the full control effect.

Thyrotropin receptor (Homo sapiens), sequence (P16473 whole entry, looked up): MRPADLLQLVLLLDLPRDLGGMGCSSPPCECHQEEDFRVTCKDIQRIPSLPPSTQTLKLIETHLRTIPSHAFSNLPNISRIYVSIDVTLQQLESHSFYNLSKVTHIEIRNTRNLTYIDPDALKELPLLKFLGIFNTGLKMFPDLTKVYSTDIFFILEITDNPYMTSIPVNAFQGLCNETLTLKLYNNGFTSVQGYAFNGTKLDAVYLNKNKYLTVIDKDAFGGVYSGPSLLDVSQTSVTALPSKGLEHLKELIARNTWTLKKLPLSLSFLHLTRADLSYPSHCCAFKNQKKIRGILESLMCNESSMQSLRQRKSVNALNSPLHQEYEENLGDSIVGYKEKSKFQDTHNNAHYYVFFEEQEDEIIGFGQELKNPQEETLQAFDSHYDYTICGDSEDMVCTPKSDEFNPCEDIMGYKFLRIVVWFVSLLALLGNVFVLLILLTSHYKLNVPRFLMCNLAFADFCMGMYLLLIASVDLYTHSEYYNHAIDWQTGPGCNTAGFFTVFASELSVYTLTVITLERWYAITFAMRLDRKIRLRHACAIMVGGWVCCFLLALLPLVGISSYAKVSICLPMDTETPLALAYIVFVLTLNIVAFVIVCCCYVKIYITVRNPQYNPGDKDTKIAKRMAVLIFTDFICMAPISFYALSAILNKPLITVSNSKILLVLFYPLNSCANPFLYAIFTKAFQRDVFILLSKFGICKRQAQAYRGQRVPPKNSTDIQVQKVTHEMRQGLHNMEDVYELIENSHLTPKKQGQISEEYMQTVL
Estrogen receptor beta (Homo sapiens), sequence (Q92731 whole entry, looked up): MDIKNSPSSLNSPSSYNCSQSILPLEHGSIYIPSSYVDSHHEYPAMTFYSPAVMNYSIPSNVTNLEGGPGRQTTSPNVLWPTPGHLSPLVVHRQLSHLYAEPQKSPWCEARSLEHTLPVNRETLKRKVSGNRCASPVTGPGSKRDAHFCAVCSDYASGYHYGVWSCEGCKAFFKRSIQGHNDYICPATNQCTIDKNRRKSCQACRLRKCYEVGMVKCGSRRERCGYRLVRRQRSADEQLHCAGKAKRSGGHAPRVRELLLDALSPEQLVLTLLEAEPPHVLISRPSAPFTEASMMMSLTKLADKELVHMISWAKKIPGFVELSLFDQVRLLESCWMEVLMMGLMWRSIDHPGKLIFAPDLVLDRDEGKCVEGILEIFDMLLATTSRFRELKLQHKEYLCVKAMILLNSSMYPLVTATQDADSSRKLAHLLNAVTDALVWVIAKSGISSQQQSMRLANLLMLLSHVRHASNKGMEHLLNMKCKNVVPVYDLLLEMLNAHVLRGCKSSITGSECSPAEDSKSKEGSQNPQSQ
Progesterone receptor (Homo sapiens), sequence (P06401 whole entry, looked up): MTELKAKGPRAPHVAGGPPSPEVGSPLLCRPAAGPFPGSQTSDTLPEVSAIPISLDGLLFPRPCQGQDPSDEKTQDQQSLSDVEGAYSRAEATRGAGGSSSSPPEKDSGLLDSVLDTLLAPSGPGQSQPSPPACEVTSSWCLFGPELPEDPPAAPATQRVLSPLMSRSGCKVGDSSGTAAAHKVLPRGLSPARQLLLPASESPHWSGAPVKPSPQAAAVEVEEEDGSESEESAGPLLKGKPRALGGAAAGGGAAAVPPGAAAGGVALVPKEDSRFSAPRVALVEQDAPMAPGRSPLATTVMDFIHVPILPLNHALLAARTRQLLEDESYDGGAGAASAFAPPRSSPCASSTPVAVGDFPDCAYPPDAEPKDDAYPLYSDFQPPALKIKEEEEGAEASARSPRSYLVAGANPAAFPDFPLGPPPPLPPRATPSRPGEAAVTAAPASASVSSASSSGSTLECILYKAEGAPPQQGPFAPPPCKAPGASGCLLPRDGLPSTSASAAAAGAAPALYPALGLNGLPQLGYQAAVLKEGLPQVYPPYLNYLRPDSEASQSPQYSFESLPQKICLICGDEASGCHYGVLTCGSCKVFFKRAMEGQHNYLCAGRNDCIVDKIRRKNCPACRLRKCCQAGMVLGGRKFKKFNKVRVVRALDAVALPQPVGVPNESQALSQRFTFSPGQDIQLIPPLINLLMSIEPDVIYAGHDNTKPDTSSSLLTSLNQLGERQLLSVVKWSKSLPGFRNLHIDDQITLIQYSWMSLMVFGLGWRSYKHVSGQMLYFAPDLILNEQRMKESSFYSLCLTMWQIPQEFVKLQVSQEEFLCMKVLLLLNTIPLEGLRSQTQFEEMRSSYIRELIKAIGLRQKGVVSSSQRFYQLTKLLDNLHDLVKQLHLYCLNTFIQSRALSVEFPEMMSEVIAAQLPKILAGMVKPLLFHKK
Thyrotropin-releasing hormone receptor (Homo sapiens), sequence (P34981 whole entry, looked up): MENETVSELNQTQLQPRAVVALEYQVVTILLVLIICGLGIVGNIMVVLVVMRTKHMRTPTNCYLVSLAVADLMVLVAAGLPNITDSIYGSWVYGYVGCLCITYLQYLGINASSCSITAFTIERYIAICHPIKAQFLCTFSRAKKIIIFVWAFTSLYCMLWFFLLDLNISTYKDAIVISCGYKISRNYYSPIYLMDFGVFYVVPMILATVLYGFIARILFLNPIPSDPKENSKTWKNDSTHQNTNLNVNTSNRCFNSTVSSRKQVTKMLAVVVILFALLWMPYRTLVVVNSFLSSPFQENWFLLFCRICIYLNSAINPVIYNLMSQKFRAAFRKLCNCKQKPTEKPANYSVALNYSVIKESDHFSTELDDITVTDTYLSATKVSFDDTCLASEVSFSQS
Estrogen receptor (Homo sapiens), sequence (P03372 whole entry, looked up): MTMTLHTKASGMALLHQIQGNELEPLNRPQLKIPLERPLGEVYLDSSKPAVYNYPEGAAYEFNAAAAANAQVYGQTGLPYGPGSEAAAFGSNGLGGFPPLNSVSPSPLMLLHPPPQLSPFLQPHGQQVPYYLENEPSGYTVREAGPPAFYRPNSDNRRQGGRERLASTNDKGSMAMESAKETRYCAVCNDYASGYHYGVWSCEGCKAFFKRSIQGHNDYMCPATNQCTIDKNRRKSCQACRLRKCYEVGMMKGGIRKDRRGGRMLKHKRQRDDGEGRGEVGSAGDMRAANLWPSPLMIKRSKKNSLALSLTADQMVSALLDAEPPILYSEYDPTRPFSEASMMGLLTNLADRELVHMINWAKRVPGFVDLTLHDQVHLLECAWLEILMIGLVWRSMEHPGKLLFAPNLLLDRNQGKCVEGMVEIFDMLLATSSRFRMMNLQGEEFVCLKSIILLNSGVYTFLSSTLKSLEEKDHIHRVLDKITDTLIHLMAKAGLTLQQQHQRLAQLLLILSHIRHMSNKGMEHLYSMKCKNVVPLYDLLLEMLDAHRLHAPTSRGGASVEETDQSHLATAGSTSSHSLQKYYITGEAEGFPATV

NCC(CC(=O)O)c1ccc(Cl)cc1 (stereo unspecified)
inactive: activity change [1] -1.29% [at 0.349 µM, active compounds read high] | activity change, negative = inhibition [2] 38.7% [at 0.349 µM] | activation [3] -2.59% [at 0.348 µM] | activity, negative = inhibition [4] 0.814% [at 0.349 µM] | activity change, negative = cytotoxicity [5] 0.676% [at 0.35 µM] | activity change, negative = cytotoxicity [6] 4.02% [at 0.349 µM] | activity change, negative = cytotoxicity [7] 5.5% [at 0.349 µM] | cAMP activity change [8] 0.519% [at 0.349 µM] | activity change, negative = inhibition [9] 2.95% [at 0.349 µM] | activity change, negative = cytotoxicity [10] 7.95% [at 0.349 µM] | activation [11] 1.24% [at 0.349 µM] | activity change, negative = inhibition [12] 7.47% [at 0.348 µM] | activity change, negative = cytotoxicity [13] -8.73% [at 0.348 µM] | viability change, negative = cytotoxic [14] 2.11% [at 0.29 µM] | activity change, negative = cytotoxicity [15] -5.36% [at 0.29 µM] | activation [16] -0.421% [at 0.29 µM] | activity, negative = inhibition [17] 7.63% [at 0.194 µM]

O=C1c2ccccc2C(=O)C1C(=O)C(c1ccccc1)c1ccccc1
active: Potency [4] 23.7 µM
inactive: Potency [1] | Potency [2] | Potency [3] | Potency [5] | Potency [6] | Potency [7] | outcome [8] | Potency [9] | Potency [10] | Potency [11] | Potency [18] | Potency [14] | Potency [15] | outcome [16] | Potency [17]

COc1cc(Cl)c(OC)cc1Cl
inactive: Potency [1] | Potency [2] | Potency [3] | Potency [4] | Potency [5] | Potency [6] | Potency [7] | Potency [19] | Potency [10] | Potency [11] | Potency [12] | Potency [13] | Potency [18] | Potency [14] | outcome [16] | Potency [17]

CCOP(=O)(OCC)Oc1ccc([N+](=O)[O-])cc1
active: Potency [12] 17.4 µM and 17.2 µM
inactive: Potency [1] | Potency [2] | Potency [3] | Potency [4] | Potency [5] | Potency [6] | Potency [7] | outcome [8] | Potency [9] | Potency [10] | Potency [13] | Potency [18] | Potency [14] | Potency [15] | outcome [16]

CC1C(=O)C[C@]2(C(C)C)C[C@H]12 (stereo partly specified)
inactive: Potency [1] | Potency [2] | Potency [3] | Potency [4] | Potency [5] | Potency [6] | Potency [7] | outcome [8] | Potency [9] | Potency [10] | Potency [12] | Potency [13] | Potency [18] | Potency [14] | Potency [15] | outcome [16]

CCBr
inactive: Potency [1] | Potency [2] | Potency [3] | Potency [4] | Potency [5] | Potency [6] | Potency [7] | Potency [19] | outcome [8] | Potency [9] | Potency [10] | Potency [11] | Potency [12] | Potency [13] | Potency [18] | Potency [14] | Potency [15] | outcome [16]

O=C1CN=C(c2ccccc2)c2cc(Cl)ccc2N1CC1CC1
inactive: Potency [1] | Potency [3] | Potency [5] | Potency [6] | Potency [7] | Potency [14] | Potency [15]
active: Potency [2] 51 µM | Potency [4] 28.7 µM | Potency [12] 11.4 µM

O=C(O)CC(Cl)C(=O)O (stereo unspecified)
inactive: Potency [1] | Potency [2] | Potency [3] | Potency [4] | Potency [5] | Potency [6] | Potency [7] | outcome [8] | Potency [9] | Potency [10] | Potency [11] | Potency [12] | Potency [13] | Potency [14] | Potency [15] | outcome [16] | Potency [17]
